Assay results from article PMC7862700, “An all-to-all approach to the identification of sequence-specific readers for epigenetic DNA modifications on cytosine”.

Columns and labels:
Assay in all cases: DAPPL (digital affinity profiling via proximity ligation, sequencing); 10 mM Tris-HCl pH 7.5, 50 mM NaCl, 1 mM DTT, 4% glycerol, room temperature, 30 min; GST-TFs on glutathione beads, 16-mer random dsDNA library, 0.1% formaldehyde crosslink after washing; high values mean tight binding
FLI1 = target: T1, FLI1 (Homo sapiens, UniProt Q01543 1-452); conditions: protein: recombinant; tags: N-terminal GST; dsDNA, one strand shown
T1 sequence: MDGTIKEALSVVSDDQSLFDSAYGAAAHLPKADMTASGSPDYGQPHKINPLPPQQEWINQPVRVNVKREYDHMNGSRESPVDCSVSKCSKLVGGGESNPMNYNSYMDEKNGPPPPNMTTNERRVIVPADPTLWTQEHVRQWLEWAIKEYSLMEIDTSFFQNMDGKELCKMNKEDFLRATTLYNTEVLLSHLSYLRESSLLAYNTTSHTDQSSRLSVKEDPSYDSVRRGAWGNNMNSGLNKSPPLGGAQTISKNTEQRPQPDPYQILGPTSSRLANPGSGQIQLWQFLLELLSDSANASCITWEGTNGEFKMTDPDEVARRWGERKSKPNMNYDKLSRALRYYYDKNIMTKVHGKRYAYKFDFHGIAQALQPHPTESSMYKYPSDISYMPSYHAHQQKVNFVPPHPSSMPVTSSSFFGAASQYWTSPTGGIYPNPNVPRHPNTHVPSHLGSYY
In short: (§1)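 Pools were built from human transcription factors expressed in yeast as GST fusions, captured on glutathione beads and DNA-barcoded, along with a tag-only sample. Incubation with 200 nmole of a 16-mer random double-stranded DNA library lasted 30 min at room temperature in Tris/NaCl/DTT/glycerol buffer, and was followed by washing, 0.1% formaldehyde crosslinking, proximity ligation, PCR amplification and Illumina NextSeq500 sequencing. Binding signal is the quotient of each hexamer's read frequency for a factor and its frequency for the tag-only sample.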

ELK1 = target: T2, ELK1 (Homo sapiens, UniProt P19419 1-428); conditions: protein: recombinant; tags: N-terminal GST; dsDNA, one strand shown
T2 sequence: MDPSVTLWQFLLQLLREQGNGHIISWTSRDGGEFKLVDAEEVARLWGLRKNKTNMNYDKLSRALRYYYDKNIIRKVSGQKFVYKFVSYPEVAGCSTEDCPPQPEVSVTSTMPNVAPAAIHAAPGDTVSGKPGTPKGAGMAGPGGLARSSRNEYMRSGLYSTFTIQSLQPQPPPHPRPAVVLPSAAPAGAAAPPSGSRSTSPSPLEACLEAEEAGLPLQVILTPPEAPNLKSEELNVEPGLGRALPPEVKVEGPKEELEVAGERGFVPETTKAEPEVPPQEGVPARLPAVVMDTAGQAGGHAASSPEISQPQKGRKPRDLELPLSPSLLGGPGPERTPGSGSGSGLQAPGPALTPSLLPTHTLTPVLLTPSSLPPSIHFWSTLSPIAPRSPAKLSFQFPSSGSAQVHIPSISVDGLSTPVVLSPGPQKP
In short: as §1

GABPA = target: T3, GABPA (Homo sapiens, UniProt Q06546 1-454); conditions: protein: recombinant; tags: N-terminal GST; dsDNA, one strand shown
T3 sequence: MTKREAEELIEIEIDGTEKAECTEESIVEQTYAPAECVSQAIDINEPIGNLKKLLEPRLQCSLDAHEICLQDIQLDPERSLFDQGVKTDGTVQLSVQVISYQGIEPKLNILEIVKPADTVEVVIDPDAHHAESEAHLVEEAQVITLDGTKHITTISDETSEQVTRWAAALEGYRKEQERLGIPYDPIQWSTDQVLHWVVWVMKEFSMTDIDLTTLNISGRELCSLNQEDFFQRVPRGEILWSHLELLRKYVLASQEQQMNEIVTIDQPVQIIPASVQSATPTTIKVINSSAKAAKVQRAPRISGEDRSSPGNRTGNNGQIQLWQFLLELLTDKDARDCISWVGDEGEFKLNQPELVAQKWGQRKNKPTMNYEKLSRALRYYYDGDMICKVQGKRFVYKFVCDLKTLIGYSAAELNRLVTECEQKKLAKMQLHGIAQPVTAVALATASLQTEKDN
In short: as §1

ERG = target: T4, ERG (Homo sapiens, UniProt P11308 1-479); conditions: protein: recombinant; tags: N-terminal GST; dsDNA, one strand shown
T4 sequence: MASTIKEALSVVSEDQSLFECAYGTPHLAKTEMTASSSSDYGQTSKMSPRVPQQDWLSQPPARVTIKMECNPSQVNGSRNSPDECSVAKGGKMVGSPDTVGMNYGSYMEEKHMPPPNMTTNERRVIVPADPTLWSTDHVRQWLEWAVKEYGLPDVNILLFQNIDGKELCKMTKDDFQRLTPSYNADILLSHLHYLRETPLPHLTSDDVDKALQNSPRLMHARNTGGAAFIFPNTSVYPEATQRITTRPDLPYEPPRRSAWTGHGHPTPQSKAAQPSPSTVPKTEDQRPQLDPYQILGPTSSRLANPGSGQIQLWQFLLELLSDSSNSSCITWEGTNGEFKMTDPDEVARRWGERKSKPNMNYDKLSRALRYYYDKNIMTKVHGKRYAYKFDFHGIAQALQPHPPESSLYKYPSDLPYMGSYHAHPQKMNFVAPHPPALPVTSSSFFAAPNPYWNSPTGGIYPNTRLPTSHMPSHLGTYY
In short: as §1

ELF1 = ELF1 (Homo sapiens, UniProt P32519 1-619); conditions: protein: recombinant; tags: N-terminal GST; dsDNA, one strand shown
Chain of ELF1 (P32519 whole entry): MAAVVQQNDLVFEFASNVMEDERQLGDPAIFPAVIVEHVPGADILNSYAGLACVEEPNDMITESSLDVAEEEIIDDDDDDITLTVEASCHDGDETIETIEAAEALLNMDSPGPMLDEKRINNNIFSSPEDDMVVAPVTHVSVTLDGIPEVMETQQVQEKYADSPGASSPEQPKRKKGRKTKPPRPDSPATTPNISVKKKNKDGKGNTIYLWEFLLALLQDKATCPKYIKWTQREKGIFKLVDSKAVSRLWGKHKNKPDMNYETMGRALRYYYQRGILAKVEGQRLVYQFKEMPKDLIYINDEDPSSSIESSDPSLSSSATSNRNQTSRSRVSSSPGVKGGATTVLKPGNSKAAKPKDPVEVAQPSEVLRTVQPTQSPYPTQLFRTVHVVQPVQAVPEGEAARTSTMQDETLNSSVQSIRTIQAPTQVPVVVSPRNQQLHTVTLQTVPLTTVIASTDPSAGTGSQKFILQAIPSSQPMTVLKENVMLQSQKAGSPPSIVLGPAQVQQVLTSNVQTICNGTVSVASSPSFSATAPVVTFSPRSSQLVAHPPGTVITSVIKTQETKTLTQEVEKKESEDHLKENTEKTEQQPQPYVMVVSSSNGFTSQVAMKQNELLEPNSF
In short: as §1

EHF = target: T5, EHF (Homo sapiens, UniProt Q9NZC4 1-300); conditions: protein: recombinant; tags: N-terminal GST; dsDNA, one strand shown
T5 sequence: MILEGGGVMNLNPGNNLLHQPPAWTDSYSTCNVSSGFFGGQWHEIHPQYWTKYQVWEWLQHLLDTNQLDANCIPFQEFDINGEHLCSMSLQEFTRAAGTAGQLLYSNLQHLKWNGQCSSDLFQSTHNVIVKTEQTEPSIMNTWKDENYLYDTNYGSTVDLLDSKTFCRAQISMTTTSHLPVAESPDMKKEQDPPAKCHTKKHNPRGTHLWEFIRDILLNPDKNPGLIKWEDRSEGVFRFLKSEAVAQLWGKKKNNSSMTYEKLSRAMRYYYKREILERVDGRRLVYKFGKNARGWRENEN
In short: as §1

SPI1 = SPI1 (Homo sapiens, UniProt P17947 1-270); conditions: protein: recombinant; tags: N-terminal GST; dsDNA, one strand shown
In short: as §1

SPIB = SPIB (Homo sapiens, UniProt Q01892 1-262); conditions: protein: recombinant; tags: N-terminal GST; dsDNA, one strand shown
Chain of SPIB (Q01892 whole entry): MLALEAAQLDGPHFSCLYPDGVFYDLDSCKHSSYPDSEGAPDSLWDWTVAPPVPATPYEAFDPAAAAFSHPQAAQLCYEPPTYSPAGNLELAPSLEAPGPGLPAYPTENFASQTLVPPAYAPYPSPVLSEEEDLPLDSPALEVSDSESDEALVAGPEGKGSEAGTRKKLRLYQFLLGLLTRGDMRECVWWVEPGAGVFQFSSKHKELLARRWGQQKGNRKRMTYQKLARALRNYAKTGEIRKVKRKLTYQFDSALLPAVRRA
In short: as §1

ELK3 = target: T6, ELK3 (Homo sapiens, UniProt P41970 1-407); conditions: protein: recombinant; tags: N-terminal GST; dsDNA, one strand shown
T6 sequence: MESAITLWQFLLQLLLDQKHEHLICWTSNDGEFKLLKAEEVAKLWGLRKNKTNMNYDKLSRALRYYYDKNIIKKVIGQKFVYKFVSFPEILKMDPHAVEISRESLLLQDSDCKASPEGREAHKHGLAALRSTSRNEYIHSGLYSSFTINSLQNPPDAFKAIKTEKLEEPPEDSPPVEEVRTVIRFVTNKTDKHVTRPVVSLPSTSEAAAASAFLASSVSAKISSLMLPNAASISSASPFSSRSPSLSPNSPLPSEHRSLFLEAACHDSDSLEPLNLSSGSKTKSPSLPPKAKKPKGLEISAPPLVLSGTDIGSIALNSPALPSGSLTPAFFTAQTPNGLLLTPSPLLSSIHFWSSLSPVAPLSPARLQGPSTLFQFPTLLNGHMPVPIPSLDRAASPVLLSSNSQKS
In short: as §1

FEV = target: T7, FEV (Homo sapiens, UniProt Q99581 1-238); conditions: protein: recombinant; tags: N-terminal GST; dsDNA, one strand shown
T7 sequence: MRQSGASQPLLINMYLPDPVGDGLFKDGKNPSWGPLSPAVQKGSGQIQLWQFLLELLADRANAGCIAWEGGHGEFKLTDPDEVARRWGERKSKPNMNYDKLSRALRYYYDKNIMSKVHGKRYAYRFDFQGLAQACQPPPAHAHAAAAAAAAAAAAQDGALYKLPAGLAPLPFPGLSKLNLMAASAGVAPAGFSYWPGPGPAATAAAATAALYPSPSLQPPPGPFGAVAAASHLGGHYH
In short: as §1

ETV5 = ETV5 (Homo sapiens, UniProt P41161 1-510); conditions: protein: recombinant; tags: N-terminal GST; dsDNA, one strand shown
Chain of ETV5 (P41161 whole entry): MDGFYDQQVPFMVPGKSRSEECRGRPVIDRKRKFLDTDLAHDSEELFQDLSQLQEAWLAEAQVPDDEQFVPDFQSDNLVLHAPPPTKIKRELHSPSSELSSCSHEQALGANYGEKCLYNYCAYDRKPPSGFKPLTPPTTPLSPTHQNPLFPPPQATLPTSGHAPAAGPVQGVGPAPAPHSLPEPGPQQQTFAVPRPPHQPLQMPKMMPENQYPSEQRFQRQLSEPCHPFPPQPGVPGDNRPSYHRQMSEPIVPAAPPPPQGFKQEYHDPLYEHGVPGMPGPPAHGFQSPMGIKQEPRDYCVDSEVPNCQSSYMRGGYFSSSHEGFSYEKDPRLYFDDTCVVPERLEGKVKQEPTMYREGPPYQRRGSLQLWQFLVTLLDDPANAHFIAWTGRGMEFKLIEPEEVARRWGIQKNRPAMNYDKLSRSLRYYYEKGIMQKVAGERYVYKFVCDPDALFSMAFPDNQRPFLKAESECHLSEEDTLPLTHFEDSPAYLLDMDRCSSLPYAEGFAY
In short: as §1

HSF1 = HSF1 (Homo sapiens, UniProt Q00613 1-529); conditions: protein: recombinant; tags: N-terminal GST; chain copies: 3; dsDNA, one strand shown
Chain of HSF1 (Q00613 whole entry): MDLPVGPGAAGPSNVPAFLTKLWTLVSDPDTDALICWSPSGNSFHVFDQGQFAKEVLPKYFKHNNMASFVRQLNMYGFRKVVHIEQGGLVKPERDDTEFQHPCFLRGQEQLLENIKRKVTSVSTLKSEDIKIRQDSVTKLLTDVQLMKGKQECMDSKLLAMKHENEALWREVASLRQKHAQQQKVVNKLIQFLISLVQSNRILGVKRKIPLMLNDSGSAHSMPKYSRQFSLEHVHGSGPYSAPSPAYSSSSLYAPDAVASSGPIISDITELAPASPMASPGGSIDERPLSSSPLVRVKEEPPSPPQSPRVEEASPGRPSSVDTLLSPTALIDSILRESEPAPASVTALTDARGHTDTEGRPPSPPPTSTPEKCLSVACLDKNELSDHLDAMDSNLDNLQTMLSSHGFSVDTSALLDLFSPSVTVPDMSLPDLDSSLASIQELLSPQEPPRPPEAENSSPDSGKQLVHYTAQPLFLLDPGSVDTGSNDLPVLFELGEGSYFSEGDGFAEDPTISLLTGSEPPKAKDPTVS
In short: as §1

SPIC = target: T8, SPIC (Homo sapiens, UniProt Q8N5J4 1-248); conditions: protein: recombinant; tags: N-terminal GST; dsDNA, one strand shown
T8 sequence: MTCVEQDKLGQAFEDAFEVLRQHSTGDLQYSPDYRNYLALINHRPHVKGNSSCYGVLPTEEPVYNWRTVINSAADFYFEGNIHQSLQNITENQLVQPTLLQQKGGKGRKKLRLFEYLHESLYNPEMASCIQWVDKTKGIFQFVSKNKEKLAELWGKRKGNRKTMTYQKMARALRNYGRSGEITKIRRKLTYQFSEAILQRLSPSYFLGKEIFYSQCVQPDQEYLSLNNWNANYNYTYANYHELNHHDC
In short: as §1

ELF4 = ELF4 (Homo sapiens, UniProt Q99607 1-663); conditions: protein: recombinant; tags: N-terminal GST; dsDNA, one strand shown
Chain of ELF4 (Q99607 whole entry): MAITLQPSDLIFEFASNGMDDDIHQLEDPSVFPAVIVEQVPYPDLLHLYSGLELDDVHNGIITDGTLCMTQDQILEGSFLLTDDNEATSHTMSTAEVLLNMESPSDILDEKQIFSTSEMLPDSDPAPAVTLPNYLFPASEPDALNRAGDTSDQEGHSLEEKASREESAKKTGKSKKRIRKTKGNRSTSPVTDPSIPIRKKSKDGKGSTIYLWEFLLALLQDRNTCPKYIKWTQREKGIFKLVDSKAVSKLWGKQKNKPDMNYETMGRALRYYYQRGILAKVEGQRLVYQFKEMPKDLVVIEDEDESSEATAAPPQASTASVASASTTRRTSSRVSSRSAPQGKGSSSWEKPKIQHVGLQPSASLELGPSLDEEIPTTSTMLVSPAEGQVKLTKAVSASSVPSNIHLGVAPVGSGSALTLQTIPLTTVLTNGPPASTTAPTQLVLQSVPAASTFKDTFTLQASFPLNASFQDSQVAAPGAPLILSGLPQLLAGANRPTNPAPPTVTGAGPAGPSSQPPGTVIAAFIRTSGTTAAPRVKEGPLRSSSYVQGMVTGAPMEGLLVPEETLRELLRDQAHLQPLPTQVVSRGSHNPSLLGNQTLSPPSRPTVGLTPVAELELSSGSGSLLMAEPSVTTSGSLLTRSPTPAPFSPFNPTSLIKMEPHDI
In short: as §1

ELK4 = target: T9, ELK4 (Homo sapiens, UniProt P28324-2 1-405); conditions: protein: recombinant; tags: N-terminal GST; dsDNA, one strand shown
T9 sequence: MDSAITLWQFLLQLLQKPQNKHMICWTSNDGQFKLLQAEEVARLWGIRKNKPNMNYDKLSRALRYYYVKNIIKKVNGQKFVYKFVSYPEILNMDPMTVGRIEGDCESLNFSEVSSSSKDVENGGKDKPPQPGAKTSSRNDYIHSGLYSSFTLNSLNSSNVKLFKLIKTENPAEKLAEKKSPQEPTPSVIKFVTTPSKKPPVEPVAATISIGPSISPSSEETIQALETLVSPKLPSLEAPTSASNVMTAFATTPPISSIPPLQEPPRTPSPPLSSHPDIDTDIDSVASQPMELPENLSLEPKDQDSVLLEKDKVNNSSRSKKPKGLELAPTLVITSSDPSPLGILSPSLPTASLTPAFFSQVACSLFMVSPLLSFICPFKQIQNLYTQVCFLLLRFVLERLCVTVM
In short: as §1

ETV2 = target: T10, ETV2 (Homo sapiens, UniProt O00321 1-342); conditions: protein: recombinant; tags: N-terminal GST; dsDNA, one strand shown
T10 sequence: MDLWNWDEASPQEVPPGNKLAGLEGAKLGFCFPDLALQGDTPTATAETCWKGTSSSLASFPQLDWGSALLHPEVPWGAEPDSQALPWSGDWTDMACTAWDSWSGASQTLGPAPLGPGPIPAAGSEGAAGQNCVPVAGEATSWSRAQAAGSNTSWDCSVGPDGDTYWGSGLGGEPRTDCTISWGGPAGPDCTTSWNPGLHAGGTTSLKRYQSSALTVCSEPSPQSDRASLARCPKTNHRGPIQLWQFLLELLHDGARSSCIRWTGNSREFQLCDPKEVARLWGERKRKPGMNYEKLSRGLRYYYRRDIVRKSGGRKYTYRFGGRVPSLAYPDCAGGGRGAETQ
In short: as §1

ELF3 = target: T11, ELF3 (Homo sapiens, UniProt P78545 1-371); conditions: protein: recombinant; tags: N-terminal GST; dsDNA, one strand shown
T11 sequence: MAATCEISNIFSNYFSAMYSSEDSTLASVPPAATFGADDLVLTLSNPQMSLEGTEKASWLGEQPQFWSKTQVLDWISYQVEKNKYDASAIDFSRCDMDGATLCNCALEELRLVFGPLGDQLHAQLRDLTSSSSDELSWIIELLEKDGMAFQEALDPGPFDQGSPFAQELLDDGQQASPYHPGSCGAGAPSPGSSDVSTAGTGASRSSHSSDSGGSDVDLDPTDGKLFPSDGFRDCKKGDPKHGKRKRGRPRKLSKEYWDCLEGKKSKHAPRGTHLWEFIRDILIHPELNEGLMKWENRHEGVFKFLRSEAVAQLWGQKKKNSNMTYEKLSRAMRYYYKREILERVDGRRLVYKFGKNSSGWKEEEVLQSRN
In short: as §1

CRX = CRX (Homo sapiens, UniProt O43186 1-299); conditions: protein: recombinant; tags: N-terminal GST; dsDNA, one strand shown
Chain of CRX (O43186 whole entry): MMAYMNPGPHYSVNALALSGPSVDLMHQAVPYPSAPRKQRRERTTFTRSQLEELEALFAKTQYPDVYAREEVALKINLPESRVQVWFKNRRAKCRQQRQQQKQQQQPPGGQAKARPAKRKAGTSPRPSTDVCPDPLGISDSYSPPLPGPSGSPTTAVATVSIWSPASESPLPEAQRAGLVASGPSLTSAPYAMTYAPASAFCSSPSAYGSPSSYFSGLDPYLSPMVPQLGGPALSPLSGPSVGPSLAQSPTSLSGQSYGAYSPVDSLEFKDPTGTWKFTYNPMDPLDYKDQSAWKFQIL
In short: as §1

ETV1 = ETV1 (Homo sapiens, UniProt P50549 1-477); conditions: protein: recombinant; tags: N-terminal GST; dsDNA, one strand shown
Chain of ETV1 (P50549 whole entry): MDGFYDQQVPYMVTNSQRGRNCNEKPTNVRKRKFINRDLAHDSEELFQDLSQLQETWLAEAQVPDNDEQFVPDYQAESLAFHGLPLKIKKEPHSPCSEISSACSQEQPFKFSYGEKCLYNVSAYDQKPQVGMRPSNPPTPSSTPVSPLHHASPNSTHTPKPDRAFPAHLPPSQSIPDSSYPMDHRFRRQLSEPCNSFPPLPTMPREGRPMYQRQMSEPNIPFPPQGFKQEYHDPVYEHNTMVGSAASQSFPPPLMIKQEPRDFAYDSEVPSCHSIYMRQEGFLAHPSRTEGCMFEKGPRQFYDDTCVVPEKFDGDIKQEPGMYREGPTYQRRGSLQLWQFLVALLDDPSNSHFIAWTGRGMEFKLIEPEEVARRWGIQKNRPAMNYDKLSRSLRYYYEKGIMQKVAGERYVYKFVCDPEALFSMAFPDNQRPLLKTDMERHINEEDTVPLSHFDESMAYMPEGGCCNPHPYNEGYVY
In short: as §1

## TCACGC
FLI1
  binding signal: 1.35 fold enrichment (6-mer frequency, TF over GST control)
ELK1
  binding signal: 1.18 fold enrichment (6-mer frequency, TF over GST control)
GABPA
  binding signal: 1.22 fold enrichment (6-mer frequency, TF over GST control)
ERG
  binding signal: 1.18 fold enrichment (6-mer frequency, TF over GST control)
ELF1
  binding signal: 1.2 fold enrichment (6-mer frequency, TF over GST control)
EHF
  binding signal: 1.24 fold enrichment (6-mer frequency, TF over GST control)
SPI1
  binding signal: 1.17 fold enrichment (6-mer frequency, TF over GST control)
SPIB
  binding signal: 1.17 fold enrichment (6-mer frequency, TF over GST control)
ELK3
  binding signal: 1.28 fold enrichment (6-mer frequency, TF over GST control)
FEV
  binding signal: 1.18 fold enrichment (6-mer frequency, TF over GST control)
ETV5
  binding signal: 1.15 fold enrichment (6-mer frequency, TF over GST control)
HSF1
  binding signal: 1.08 fold enrichment (6-mer frequency, TF over GST control)
SPIC
  binding signal: 1.25 fold enrichment (6-mer frequency, TF over GST control)
ELF4
  binding signal: 1.16 fold enrichment (6-mer frequency, TF over GST control)
ELK4
  binding signal: 1.34 fold enrichment (6-mer frequency, TF over GST control)
ETV2
  binding signal: 1.26 fold enrichment (6-mer frequency, TF over GST control)
ELF3
  binding signal: 1.35 fold enrichment (6-mer frequency, TF over GST control)
CRX
  binding signal: 1.02 fold enrichment (6-mer frequency, TF over GST control)
ETV1
  binding signal: 1.13 fold enrichment (6-mer frequency, TF over GST control)
